# Results filed as inconclusive are left out. Activity calls are given as the source filed them. Calls follow the shape of the dose curve; as a rule, active = well fitted inhibition curve with a large enough effect; inconclusive = small, poorly fitted or top-dose-only effect, or effect the other way; inactive = flat fitted curve, though single readings scatter.
# Molecular target: Menin (Homo sapiens) (UniProt O00255)
# Experiment: Confirmation of Inhibitors Targeting the Menin-MLL Interaction in MLL Related Leukemias: Confirmation in an HTRF (commercial TR-FRET) Assay using His-tagged menin and biotin-labeled MLL peptide
# Settings: His-menin / biotin-MLL peptide binding; series mostly up to 126 µM; activity change, negative = inhibition: at the top concentration
# Text: qHTS Assay for Inhibitors Targeting the Menin-MLL Interaction in MLL Related Leukemias
# NIH Chemical Genomics Center [NCGC]
# NIH Molecular Libraries Probe Centers Network [MLPCN]
# Assay Submitter (PI): Jolanta Grembecka, Tomasz Cierpicki, University of Virginia
# Translocations of the MLL (Mixed Lineage Leukemia) gene are frequently found in human leukemias affecting both children and adults. Fusion of MLL to one of more than 60 genes results in generation of oncogenic proteins upregulating Hox genes, which are vital to blood cell development. Patients harboring fusion of the MLL gene suffer from aggressive leukemias and respond poorly to available therapies. All of the oncogenic fusion proteins have a preserved N-terminal fragment of MLL that has been identified to interact with menin. It has been recently discovered that association with menin is critical to the leukemogenic activity of the MLL fusion oncoproteins. Selective targeting of the menin-MLL interaction could provide an attractive therapeutic approach to develop novel drugs for MLL-related leukemias. Small molecules blocking the menin-MLL interaction should reverse the oncogenic potential of MLL fusion proteins.
# We have developed and optimized a fluorescence polarization-based assay for the identification of Menin-MLL inhibitors. The assay was run employing two different MLL-derived peptides. The present assay uses a 12 amino acid peptide labeled with fluorescein at its N-terminus. This peptide consists of the menin high affinity binding motif from MLL and is potently bound by menin. Another peptide with a mutated sequence, labeled with Texas Red, was used in parallel as a less stringent screen for inhibitors.
# The present assay uses an alternate technology to confirm hits from the primary screen - homogeneous time resolved fluorescence (HTRF).
# The Menin protein, the MLL-wild type (w.t.) derived peptide (N-terminal 12 amino acids), the MLL-derived peptide labeled with Texas Red and the MLL-w.t. peptide labeled with Fluorescein were kindly supplied by laboratory of Dr. Jolanta Grembecka, University of Virginia. All protein and peptide solutions were stored in single use aliquots at -80C. The Eu3+ Cyrptate-conjugated mouse monoclonal antibody anti-6 Histidine (Eu3+-AB) and the Streptavidin-XL665 conjugate (XL665) were purchased from Cisbio International (Bedford, MA). All antibody and XL665 conjugate solution stocks were stored in single use aliquots at -20C. The Buffer components for all assays were purchased from Sigma-Aldrich (St. Louis, MO) and Invitrogen (Carlsbad, CA).
# 1. HTRF reaction buffer: 50 mM Tris-HCl pH 7.5, 50 mM NaCl, 1mM DTT.
# Before use, 0.05% BSA is added.
# 2. His6-Menin protein, MLL-w.t. labeled with biotin.
# Stored in singe use aliquots at -80C.
# 3. MLL-w.t. unlabeled peptide as positive control: 10 uM final in HTRF buffer.
# 1. Prepare His6-Menin at 200 nM, MLL-w.t.-biotin at 80 nM in HTRF buffer.
# 2. Prepare His6-Menin at 200 nM, MLL-w.t.-biotin at 80 nM and 10 uM MLL-w.t. unlabeled mixture in HTRF buffer.
# 3. Dispense 10 ul per well of reagent in step 1 in columns 2, 4-24 in a black 384 well plate, dispense 10 ul per well of reagents from steps 2 in column 1. Incubate plate at ambient for 15 minutes.
# 4. Transfer 1 uL per well of compound to plate and incubate at ambient for 1 hr.
# 5. Dispense 10uL of the donor (6His-Cryptate, 3.5 nM final conc.) and acceptor (SA_XL, 10nM final conc.) complex in the HTRF buffer with 0.01% BSA. Incubate for 1h.
# % is scaled to controls: 0 for no effect and ±100 for the full control effect; potency is read from the fitted curve at half-maximal effect.
# Sequence of Menin (Homo sapiens) (O00255 whole entry, looked up): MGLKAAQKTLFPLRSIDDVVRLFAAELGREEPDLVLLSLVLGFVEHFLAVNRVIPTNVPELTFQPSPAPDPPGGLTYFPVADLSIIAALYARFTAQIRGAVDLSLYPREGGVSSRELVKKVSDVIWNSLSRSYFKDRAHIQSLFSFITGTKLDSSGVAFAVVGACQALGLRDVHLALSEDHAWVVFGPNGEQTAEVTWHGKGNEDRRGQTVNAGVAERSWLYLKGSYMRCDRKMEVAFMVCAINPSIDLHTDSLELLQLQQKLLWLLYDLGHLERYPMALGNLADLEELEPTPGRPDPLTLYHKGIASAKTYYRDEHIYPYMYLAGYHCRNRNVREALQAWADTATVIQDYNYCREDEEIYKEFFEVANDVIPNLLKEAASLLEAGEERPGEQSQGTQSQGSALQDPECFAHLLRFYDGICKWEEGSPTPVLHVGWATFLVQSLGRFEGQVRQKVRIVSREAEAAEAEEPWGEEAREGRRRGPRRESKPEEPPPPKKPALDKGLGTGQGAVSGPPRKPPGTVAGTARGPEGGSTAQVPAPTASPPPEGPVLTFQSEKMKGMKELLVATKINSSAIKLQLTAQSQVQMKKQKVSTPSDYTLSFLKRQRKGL
SMILES,"activity change, negative = inhibition",Potency
O=C(N1CCOCC1)N1CCN(S(=O)(=O)c2ccc(Cl)cc2)CC1,5.87% (inactive),–
Cc1[nH]nc(-c2ccc(OCc3cnn(-c4ccccc4)c3)c(C)c2O)c1Oc1ccccc1,-21.4% (inactive),–
Cn1ncc2c(N3CCCCC3)nc(NCCCO)nc21,-5.5% (inactive),–
C/C(=N\Nc1ccc(Cl)c(C(=O)O)c1)c1ccc[nH]1,6.1% (inactive),–
Cc1ccccc1-c1cncnc1NC1CCNCC1,-14.4% [at 383 µM] (inactive),–
O=C(CCN1CCN(c2ccc([N+](=O)[O-])cc2)CC1)c1ccc(Cl)cc1,-5.98% [at 383 µM] (inactive),–
NC(=NCCCCCCN=C(N)/N=C(\N)Nc1ccc(Cl)cc1)/N=C(\N)Nc1ccc(Cl)cc1,–,282 µM (active)
C[N+]1(CCNC(=O)/C=N/O)CCCCC1,1.09% (inactive),–
COc1ccc(/C=C(\C#N)C(=O)NCc2ccccc2)cc1,-1.59% (inactive),–
C=C(C)CNC(=S)Nc1cccc2cnccc12,6.82% (inactive),–
CN1CCN(CC(=O)Nc2ccc(S(=O)(=O)N(C)C)cc2)CC1,0.239% (inactive),–
O=C(CCC1CCCCC1)NCCN1C2=NC[C@H](Cc3ccc(O)cc3)N2C[C@H]1Cc1ccc(O)cc1,-15.4% [at 383 µM] (inactive),–
O=C(NC(=S)Nc1ccccc1)c1cc(-c2ccccc2)nc2ccccc12,-1.55% [at 383 µM] (inactive),–
CCCC(c1nnnn1Cc1cccs1)N1CCN(C2CCCC2)CC1 (stereo not given),-23.6% (inactive),–
N#Cc1ccc(Cl)cc1NC(=O)CNCc1cccs1,5.39% (inactive),–
CC(CC(=O)Nc1nc2ccccc2[nH]1)n1ccnc1 (stereo not given),2.97% (inactive),–
CN1[C@H](CC(=O)c2ccccc2)CCC[C@H]1C[C@@H](O)c1ccccc1,0.991% [at 383 µM] (inactive),–
COc1cc(OC)cc(C(=O)N/N=C/c2ccc(OC)c(COc3ccc4ccccc4c3)c2)c1,-18.7% (inactive),–
CCOc1cc(C(c2c(C)[nH][nH]c2=O)c2c(C)[nH][nH]c2=O)cc(Br)c1OC,-4.43% [at 383 µM] (inactive),–
COc1ccccc1/C=N/n1c(N)c(S(=O)(=O)c2cccs2)c2nc3ccccc3nc21,-7.78% [at 383 µM] (inactive),–

SMILES,"activity change, negative = inhibition",Potency
C[C@H](NC(=O)c1cc2c(cn1)[nH]c1ccccc12)C(=O)O,–,79.4 µM (active)
Cc1cc2cc(C(c3nnnn3CC3CCCO3)N3CCCc4ccccc43)c(=O)[nH]c2cc1C (stereo not given),-8.66% (inactive),–
CCCCCC1CCC(C(=O)NCCN2CCOCC2)CC1 (stereo not given),10.1% (inactive),–
COc1cccc(C(=O)/C=C/Nc2ccc(S(=O)(=O)Nc3ccc(C(C)=O)cc3)cc2)c1,-17.8% [at 383 µM] (inactive),–
O=C(/C=C/c1ccccc1)c1cccs1,2.03% [at 383 µM] (inactive),–
O=C(CC(=O)c1ccccc1)Nc1cc(C(F)(F)F)ccc1Cl,-2.84% (inactive),–
Oc1ccc(Nc2ncnc3c2oc2ccccc23)cc1,-8.71% [at 383 µM] (inactive),–
CC1CCCCN1S(=O)(=O)c1ccc(C(=O)Nc2ccccc2-c2nc3ccccc3[nH]2)cc1 (stereo not given),-17.5% [at 383 µM] (inactive),–
O=C(c1cc(F)c(F)cc1Cl)N1CCN(c2ncccn2)CC1,-3.58% (inactive),–
Cc1ccc(S(=O)(=O)c2cc(OC(=O)c3ccco3)ccc2OC(=O)c2ccco2)cc1,-10.5% (inactive),–
CCOc1ccc2c(c1)C(NC(C)=O)C(=O)N2CCN1CCOCC1 (stereo not given),-12.1% (inactive),–
CCCN(CCC)CCCNC(=S)Nc1ccc2nc(N3CCCC3)cc(C)c2c1,13.3% (inactive),–
Cn1c(=O)n(C)c2cc3[nH]cnc3cc21,5.86% (inactive),–
COC(=O)c1ccccc1NC1=C/C(=N\S(=O)(=O)c2ccc(C(=O)O)cc2)c2ccccc2C1=O,-21.4% [at 383 µM] (inactive),–
CCCOc1ccc(C(=O)N2CCN(Cc3ccc4c(c3)OCO4)CC2)cc1,1.23% (inactive),–
CC(C)Cc1cc(C(=O)NCCCN2CCOCC2)no1,1.92% (inactive),–
O=C(CCn1nc(-c2ccccc2)ccc1=O)N1CCN(c2ccccn2)CC1,4.1% (inactive),–
CCOc1ccc(-c2nn(-c3ccccc3)cc2/C=C2\SC(N)=NC2=O)cc1C,-18.9% [at 383 µM] (inactive),–
O=C(N/N=C/c1cn(-c2cccs2)nc1-c1ccccc1)c1ccccc1O,-10.9% [at 383 µM] (inactive),–
O=C(O)/C(=C\c1ccc(F)cc1)c1ccc(-c2ccccc2)cc1,-11.4% (inactive),–

# Source: PubChem BioAssay AID2778 (National Center for Advancing Translational Sciences (NCATS), 2010)
